According to PubChem BioAssay (NCI):
The panel holds about 83,000 compounds, 20% with a hit somewhere; the sample as a whole holds those more often.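 For each line, cells grew in 96-well plates with the test compound present at a single concentration for 48 hours.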 Unmarked numbers belong to inactive results. Activity calls are given as the source filed them. Rule for the calls: active = growth percent below 10; inactive = the rest.

Experiments:
Assay in all cases: NCI-60 one-dose screen, 48 h (100 = growth as untreated, 0 = no growth, -100 = all killed)
Conditions in all cases: 10 µM unless noted
SR leukemia = tested on: SR leukemia
RPMI-8226 leukemia = tested on: RPMI-8226 leukemia
OVCAR-8 ovarian = tested on: OVCAR-8 ovarian
OVCAR-5 ovarian = tested on: OVCAR-5 ovarian
OVCAR-4 ovarian = tested on: OVCAR-4 ovarian
SK-OV-3 ovarian = tested on: SK-OV-3 ovarian
IGROV1 ovarian = tested on: IGROV1 ovarian
OVCAR-3 ovarian = tested on: OVCAR-3 ovarian
HS 578T breast = tested on: HS 578T breast
NCI/ADR-RES ovarian = tested on: NCI/ADR-RES ovarian

| Structure (SMILES) | growth (SR leukemia) | growth (RPMI-8226 leukemia) | growth (OVCAR-8 ovarian) | growth (OVCAR-5 ovarian) | growth (OVCAR-4 ovarian) | growth (SK-OV-3 ovarian) | growth (IGROV1 ovarian) | growth (OVCAR-3 ovarian) | growth (HS 578T breast) | growth (NCI/ADR-RES ovarian) |
| --- | --- | --- | --- | --- | --- | --- | --- | --- | --- | --- |
| COc1c(N2CC3CCCNC3C2)c(F)cc2c(=O)c(C(=O)N/N=C/c3ccc(N(C)C)cc3)cn(C3CC3)c12 (stereo not given) | -33.5% (active) | 62.9% | 87.3% | 95.7% | 90% | 114% | 58.9% | 51.2% | 95.8% | 81.6% |
| O=C(Cn1cc[n+](CC(=O)c2ccc(-c3ccccc3)cc2)c1)Nc1cccc2cccnc12 | 53.9% | 33.5% | 76.6% | 90.6% | 32.9% | 80% | 27.3% | 50.1% | 75.8% | 97.9% |
| Cc1nn(-c2ccccc2)c2ncnc(N/N=C/c3ccccc3)c12 | 98.1% | 105% | 96.7% | 97.5% | 80.4% | 102% | 81.9% | 83.5% | 103% | 93% |
| COC(=O)c1ccc(NC2=C/C(=N/S(=O)(=O)c3ccc(C(=O)O)cc3)c3ccccc3C2=O)cc1 | 0.0887% (active) | 2.88% (active) | 9.15% (active) | 18.8% | -56.5% (active) | 106% | 11.3% | -28.6% (active) | -13.6% (active) | 4.23% (active) |
| O=C(Cn1cc(-c2ccccc2)nn1)Nc1nc(-c2ccc(Cl)cc2)cs1 | 98.6% | 99.3% | 101% | 104% | 92.7% | 94.7% | 108% | 123% | 106% | 102% |
| COc1ccc(NC(=O)Nc2ccc3c(ccn3C(=O)c3cccc(F)c3)c2)cc1 | 42.7% | 78.9% | 89.1% | 62.3% | 48.1% | 106% | 69.1% | 13.5% | 31.6% | 65.5% |
| O=C(CN1CCN(c2cc(=O)[nH]c3ccc(F)cc23)CC1)Nc1ccc(Cl)cc1 | 84.3% | 104% | 33.3% | 86.2% | 29.7% | 65.1% | 67.1% | 60.5% | 34.6% | 76% |
| O=C(CNc1nc(-c2cccc([N+](=O)[O-])c2)cs1)Nc1cccc(Cl)c1 | 94.9% | 98% | 101% | 105% | 102% | 107% | 102% | 116% | 110% | 105% |
| C/C(=N\O)[C@H]1C[C@]23CC[C@]4(C)[C@H](CC[C@@H]5[C@@]6(C)CC/C(=N/O)C(C)(C)[C@@H]6CC[C@]54C)[C@H]2[C@H](C)C1(C)OC3 | 98.7% | 124% | 106% | 105% | 82.8% | 122% | 86.2% | 113% | 104% | 113% |
| COc1ccc(C2c3sc4c(C)cccc4c3Oc3nc(CC(=O)Nc4ccccc4)[nH]c(=O)c32)cc1 (stereo not given) | 62.7% | 89.5% | 99.8% | 88.7% | 65% | 85.8% | 47.9% | 93.9% | 87.8% | 38.7% |
| Cc1ccc(-c2cc3nc(C(Cl)Cl)nc(C)n3n2)cc1 | 113% | 94.6% | 102% | 104% | 118% | 84.2% | 72.2% | 104% | 107% | 110% |
| COc1ccc2c(c1)c(-c1cc(N)n3nc(-c4cn(C)c5ccc(OC)cc45)cc3n1)cn2C | -12.2% (active) | -0.83% (active) | 97.9% | 117% | 109% | 134% | 105% | 117% | 110% | 120% |
| O=C(Nc1ccc2c(ccn2Cc2ccccn2)c1)c1ccnnc1 | 101% | 94.4% | 104% | 95% | 68.3% | 105% | 80.3% | 106% | 102% | 114% |
| CC1(C)NCCC[C@]2(C)[C@H]3C/C(=N\O)C4[C@@H]5C[C@@](C)(CO)CC[C@]5(C)CC[C@@]4(C)[C@]3(C)CC[C@@H]12 (stereo not given in full) | 81.2% | 111% | 98.4% | 104% | 99.4% | 107% | 96.5% | 109% | 98.6% | 98.1% |
| CCN(CC)c1cn(-c2ccc(S(N)(=O)=O)cc2)nn1 | 97% | 103% | 102% | 105% | 101% | 113% | 113% | 110% | 98.3% | 109% |
| O=C(Nc1ccc(Br)cc1)Nc1nc2ccc([N+](=O)[O-])cc2s1 | -27.9% (active) | -35% (active) | 8.82% (active) | 19.4% | -10.6% (active) | -5.7% (active) | 21.8% | -5.56% (active) | -3.63% (active) | 3.27% (active) |
| COc1ccc(NCc2cn(-c3ccc(C(=O)O)cc3)nc2-c2cc(C(F)(F)F)cc(C(F)(F)F)c2)cc1 | 112% | 67.2% | 109% | 104% | 100% | 99.6% | 108% | 101% | 81.5% | 96.8% |
| O=C(CNc1nc(-c2cccc([N+](=O)[O-])c2)cs1)Nc1cccc([N+](=O)[O-])c1 | 2.66% (active) | -18.8% (active) | -3.29% (active) | -12.9% (active) | 5.36% (active) | -23.9% (active) | -28.3% (active) | 5.33% (active) | -11.8% (active) | -11.4% (active) |
| CCN(CC)c1ccc2c(c1)Oc1nc(N)c(C#N)c(N)c1C2Sc1ccc(C)cc1 (stereo not given) | -22% (active) | -22.9% (active) | -57.9% (active) | -88.6% (active) | -96.7% (active) | -89.3% (active) | -87.4% (active) | -54% (active) | -18.8% (active) | -17.9% (active) |
| NS(=O)(=O)c1ccc(Nc2nc(SCc3ccccc3)nc3ccccc23)cc1 | 33.6% | 32.8% | 60.6% | 83.3% | 58% | 91.3% | 90.9% | 84.7% | 62.2% | 102% |
| COc1ccccc1NC1=C(Cl)C(=O)c2nc(C)ccc2C1=O | -27.9% (active) | -30.4% (active) | 9.87% (active) | 78.9% | -98.2% (active) | 88.3% | -83.5% (active) | -85.9% (active) | 72.1% | 7.08% (active) |
| C#CCNC1CCC(c2csc(C#C)n2)=C1C (stereo not given) | 2.46% (active) | -28.1% (active) | 40.5% | 76% | 90.3% | 92.7% | -63.6% (active) | -21.9% (active) | 90.7% | 33.9% |
| CN1CCN(Cc2ccc(NC(=O)c3cncc(C#Cc4cnc5ccc(N6CCN(C)CC6)nn45)c3)cc2C(F)(F)F)CC1 | -52.2% (active) | -13.9% (active) | -81.8% (active) | 61.4% | 10.9% | 92% | -37.2% (active) | -76.9% (active) | -23.1% (active) | -31.3% (active) |
| CCCCCc1ccc(S(=O)(=O)Nc2cc(-c3csc(NC(=O)CN4CCN(C)CC4)n3)ccc2OC)cc1 | -20.3% (active) | -27% (active) | 50.8% | 62.4% | 41.8% | 73.4% | 14.2% | -19.4% (active) | -30.3% (active) | 41.9% |
| C=CCOc1cccc(/C=C2\SC(=S)N(C3CC(=O)N(c4ccc(Br)cc4)C3=O)C2=O)c1 (stereo not given) | 93.7% | 96.4% | 99.9% | 108% | 109% | 88% | 103% | 108% | 106% | 99.9% |
| Cc1ccc(-c2cc3nc(C(Cl)Cl)nc(-c4ccco4)n3n2)cc1 | 82.4% | -29.4% (active) | 18.3% | 2.3% (active) | 36% | 24.2% | 64.5% | -36.3% (active) | -2.05% (active) | 3.8% (active) |
